From PubChem BioAssay
Compounds with a hit are over-represented: about 2.8% of the library has one in this group of screens.
KDM5B inhibitor: inhibitors of human KDM5B histone demethylase; KDM5B demethylase, FDH-coupled NADH fluorescence (FDH is formaldehyde dehydrogenase); Potency, µM (doses to about 57.7 µM), most hits filed as inhibitors; Q9UGL1; 220,000 tested, 2.6% active; also: potency is read from the fitted curve at half-maximal effect; 0% is about no effect; nearly all actives have a fitted effect of over 70% in size
Target sequence (Q9UGL1 whole entry, looked up): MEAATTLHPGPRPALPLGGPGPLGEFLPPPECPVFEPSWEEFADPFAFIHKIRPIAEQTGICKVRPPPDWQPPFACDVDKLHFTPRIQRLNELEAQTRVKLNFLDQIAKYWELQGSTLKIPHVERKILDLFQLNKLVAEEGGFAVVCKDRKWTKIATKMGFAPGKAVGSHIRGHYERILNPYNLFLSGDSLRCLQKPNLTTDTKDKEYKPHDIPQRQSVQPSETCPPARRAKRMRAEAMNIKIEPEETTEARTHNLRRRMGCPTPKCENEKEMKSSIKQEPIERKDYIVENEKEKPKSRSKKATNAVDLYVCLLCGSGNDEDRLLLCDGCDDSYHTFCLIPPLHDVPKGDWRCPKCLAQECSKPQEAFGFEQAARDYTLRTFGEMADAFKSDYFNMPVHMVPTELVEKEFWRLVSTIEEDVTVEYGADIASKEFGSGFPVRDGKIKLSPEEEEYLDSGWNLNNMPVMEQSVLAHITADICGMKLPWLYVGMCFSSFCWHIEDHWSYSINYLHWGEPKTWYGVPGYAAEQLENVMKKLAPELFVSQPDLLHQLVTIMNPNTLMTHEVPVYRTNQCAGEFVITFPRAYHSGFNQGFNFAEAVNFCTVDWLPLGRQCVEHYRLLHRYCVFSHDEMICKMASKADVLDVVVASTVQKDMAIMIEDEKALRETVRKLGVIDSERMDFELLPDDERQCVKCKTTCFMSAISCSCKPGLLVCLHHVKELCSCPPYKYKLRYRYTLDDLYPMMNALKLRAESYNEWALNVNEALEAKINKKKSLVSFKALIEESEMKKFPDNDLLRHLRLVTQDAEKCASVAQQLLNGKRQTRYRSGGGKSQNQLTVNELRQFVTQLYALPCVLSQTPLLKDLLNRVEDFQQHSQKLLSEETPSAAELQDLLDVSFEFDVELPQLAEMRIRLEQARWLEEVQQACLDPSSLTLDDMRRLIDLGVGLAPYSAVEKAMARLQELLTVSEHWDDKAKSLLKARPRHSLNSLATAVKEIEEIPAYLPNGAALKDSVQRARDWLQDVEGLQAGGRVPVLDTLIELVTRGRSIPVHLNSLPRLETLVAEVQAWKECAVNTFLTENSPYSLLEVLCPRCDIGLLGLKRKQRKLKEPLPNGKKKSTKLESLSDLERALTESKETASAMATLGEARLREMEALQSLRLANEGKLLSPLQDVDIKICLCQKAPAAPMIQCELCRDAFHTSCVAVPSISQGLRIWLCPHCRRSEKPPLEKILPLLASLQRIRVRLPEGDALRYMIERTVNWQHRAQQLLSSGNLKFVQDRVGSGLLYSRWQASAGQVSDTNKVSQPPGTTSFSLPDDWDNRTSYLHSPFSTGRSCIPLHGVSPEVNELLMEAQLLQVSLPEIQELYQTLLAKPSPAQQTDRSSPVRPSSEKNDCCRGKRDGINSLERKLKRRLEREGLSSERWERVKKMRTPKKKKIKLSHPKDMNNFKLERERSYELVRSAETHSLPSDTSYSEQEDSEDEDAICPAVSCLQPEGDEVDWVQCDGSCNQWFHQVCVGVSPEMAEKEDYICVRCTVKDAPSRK
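KDM5BΔAP (200 nM final) in 50 mM HEPES pH 7.5, 0.01% Tween-20 was preincubated 10 min at RT with compound over a concentration range. Substrate mix (H3K4me3 12.5 µM, α-KG 25 µM, Fe²⁺, ascorbate, NAD⁺, FDH) was added, and NADH fluorescence change over 30 min gave dose-response curves.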
HEK293 viab: cell viability loss counter-screen; HEK-293-SNCA-luc viability, GF-AFC fluorescence, 24 h; 150,000 tested, 0.12% active; AID 1671193; Potency, µM (series often up to 57.1 µM), for the others: at the top dose activity change, negative = cytotoxicity, most hits filed as cytotoxic;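 also: potency is read from the fitted curve at half-maximal effect; 0% = DMSO-treated cells and -100% = medium-only wells without cells; nearly all actives have a fitted effect of over 30% in size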
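HEK-293-SNCA-luc cells (1500/well) plated 24 h, then exposed 24 h to a dilution series; GF-AFC added 30 min at 37C, fluorescence 405/540 nm; normalised to medium-only and DMSO wells, Hill fit.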
IP6K1 inh: blocks human inositol hexakisphosphate kinase 1; Q92551; IP6K1 kinase, ADP-Glo luminescence, 2 h; stronger effect = lower value; activity change, % (series mostly up to about 58 µM); 140,000 tested, 0.81% active; AID 1645851; in the data active = activity change below about -25%; also: % is scaled to controls: 0 for no effect and ±100 for the full control effect
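ADP-Glo luminescence measures ADP made by human IP6K1 during a 2 h RT reaction with ATP/IP6 (mix at 1.3 mM/130 uM); top library doses 57.5 and 19.1 uM final.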
SNCA expr inhib: SNCA gene expression inhibition; HEK-293 SNCA-luciferase knock-in, luminescence, 24 h; Potency, µM (highest dose often 57.2 µM), without a hit: at the highest dose activity change, negative = inhibition, actives largely listed as inhibitors; 140,000 tested, 0.17% active;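 also: potency is read from the fitted curve at half-maximal effect; plate controls were DMSO cells for no effect and cell-free wells for full effect; nearly all actives have a fitted effect of over 45% in size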
* marks the source's active call; other numbers are inactive results; i = inactive; ? = inconclusive; · = no result shown; ! = not active in a repeat; [ ] = another dose, or the depositor's remark. Unless noted, calls follow the shape of the dose curve; as a rule, active = well fitted curve in the direction sought with a large enough effect; inconclusive = small, poorly fitted or top-dose-only effect, or another doubt; inactive = no such curve, though single readings can be large; an effect the other way counts as inactive or inconclusive.

SMILES | KDM5B inhibitor | HEK293 viab | IP6K1 inh | SNCA expr inhib
COc1ccc(CCNC(=O)Cn2ccn3nc(-c4ccccc4)c(CO)c3c2=O)cc1OC | ? | -7% | 9 | 42%
O=C(NCc1cccs1)c1ccc2c(c1)n(Cc1cccc(F)c1)c(=O)c1ccnn12 | 28µM* | -16% | -9 | -20%
Cc1c(-c2ccccc2F)[nH]c2ccc(CNC(=O)C3C=CCN3)cc12 (configuration not stated) | 28µM* | 5% | -17 | 40%
Cc1c(-c2ccccc2F)[nH]c2ccc(CNC(=O)CCC3=NNC(=O)CC3)cc12 | ? | 3% | -15 | 25%
Cc1cn2nc(C(=O)Nc3ccc4c(c3)OCO4)cc2c(N2CCCC2)n1 | ? | 4% | 6 | 44%
Cc1ccc(C(=O)NCc2nnc3cc(-c4nc(C(C)C)no4)ccn23)cc1 | 10µM* | 5% | 6 | 7%
COc1ccc(CCC(=O)N2CCC(Cc3nc(-c4ccc(OC)cc4)no3)CC2)cc1 | i | -28% | -2 | ?
COc1ccc(-c2cc(N3CCCC(NC(=O)c4ccc(F)c(Cl)c4)C3)n[nH]2)cc1 (configuration not stated) | i | -15% | 0 | 31%
O=C(O)c1ccc2c(c1)n(Cc1ccc(F)cc1)c(=O)c1ccnn12 | 20µM* | 13% | -4 | 33%
COc1ccc(NC(=O)c2ccc(-c3ncc4cnc(C5=CCOCC5)cn34)cc2)cn1 | 28µM* | -13%[87.6 µM] | -18 | 5%[87.6 µM]
Cc1cnc(C(=O)N2CCC(Cc3ccc(C(N)=O)cc3)CC2)cn1 | i | 5% | -15 | 24%
Cc1cc(NCCN2CCNC2=O)n2nc(C)cc2n1 | 18µM* | 4% | 4 | 12%
COCCn1cnc2ccc(-c3ccc(F)cc3)nc2c1=O | 35µM* | 4%[87.6 µM] | -1 | 21%[87.6 µM]
CC1=C(C)C(=O)OC(C(C)C2CCC3C4C5OC5C5(O)CC(OC6OC(CO)C(OC7OC(C)C(O)C(O)C7O)C(O)C6O)CC(O)C5(C)C4CCC23C)C1 (configuration not stated) | · | 8%[23.9 µM] | -4 | ·
c1cc2nc(C3CCN(C4CCCCC4)C3)[nH]c2cn1 (configuration not stated) | 40µM*! | 4%[87.6 µM] | 1 | -4%[87.6 µM]
CC1Oc2ccc(NC(=O)Cc3ccc(F)cc3)cc2CN(CC2CC2)C1=O (configuration not stated) | i | 2% | -1 | -11%
COc1ccc(-c2cc3c(=O)n(CCNC(=O)Cc4ccsc4)ccn3n2)cc1 | 28µM* | ? | -7 | -20%
CCc1noc(-c2ccn3c(CNC(=O)c4nccc5ccccc45)nnc3c2)n1 | ? | -4% | 6 | -8%
Cc1ccc(OCC(O)Cn2nc(C)c3ccccc3c2=O)cc1 (configuration not stated) | i | · | · | ·
CN(CC(=O)Nc1ccccc1Cl)C(=O)CSc1ncnc2scc(-c3ccccc3)c12 | i | · | · | ·
O=C(Nc1ccccc1)N1CCc2c(c3ccccc3n2CC2CC2)C1 | 32µM* | -17% | -2 | 14%
CC1(C(=O)NC2CCOCC2)CCCc2cnc(Nc3ccccc3)nc21 (configuration not stated) | i | -26%[87.6 µM] | 6 | -10%[87.6 µM]
COCC(=O)N[C@H]1C[C@H]2C(=O)NC[C@@H](CCC(=O)N3CCN(c4ccccn4)CC3)N2C1 | 25µM* | 6% | -9 | 19%
CCOC(=O)C1CCN(C(=O)c2cn3cc(-c4ccc(OC)cc4)sc3n2)CC1 | · | -2% | 6 | 50%
COc1cc(F)ccc1-c1nc(-c2c(C)noc2C)cc2cc(C)oc12 | ? | 1%[87.6 µM] | -2 | 68%[87.6 µM]
SMILES | KDM5B inhibitor | HEK293 viab | IP6K1 inh | SNCA expr inhib
COc1ccc(-c2ccnc(N[C@H]3CO[C@H]4[C@@H]3OC[C@@H]4NC(=O)NCc3ccccc3)n2)cc1 | 25µM* | -8% | -16 | ?
Cn1c2c(c3cc(F)ccc31)CN(C(=O)Nc1cccc(F)c1)CC2 | ? | -12% | -4 | 58%
Cc1ccc(Cl)cc1-n1nc(-c2c(C)nc3scc(CC(=O)NCCC(C)C)n3c2=O)cc1C | 22µM* | ? | 6 | -10%
COCCNC(=O)c1ccc2nnc(-c3cncc(Cl)c3)n2c1 | 100µM* | 4% | 12 | 24%
COc1ccccc1CCNC(=O)[C@@H]1CNC[C@H]1COc1cccnc1 | ? | 8% | 0 | -19%
CN(C)C(=O)c1ccc2c(c1)n(Cc1cccc(F)c1)c(=O)c1ccnn12 | 32µM* | -5% | -9 | 14%
Cc1cccc2ncc(C(=O)N3CCC4(CCNC(=O)CC4)CC3)c(=O)n12 | 22µM* | 7% | 14 | ?
Nc1nnc(SCC(=O)Nc2ccccc2)s1 | ? | 5% | -2 | 68%
Cc1nc2ncccn2c1C(=O)N1CCNCC(C(=O)O)C1 (configuration not stated) | 22µM* | -5% | -6 | -3%
COc1ccc(-c2cc3c(=O)n(CCNC(=O)c4cccc5[nH]ccc45)ccn3n2)cc1 | 22µM* | -14% | -6 | 76%
O=C1CC(c2ccccc2)N(C(=O)C2CC2)CCCN(S(=O)(=O)c2cccnc2)CCN1 (configuration not stated) | i | 2% | 10 | 25%
Cc1ccc(C(=O)N2CCn3c(nnc3-c3ccncc3)C2)cc1 | i | -3% | 2 | ?
COc1ccc(C2=C(C)C(N3CCC(C(=O)Nc4ccc(C)c(Cl)c4)CC3)=NS2(=O)=O)cc1 | i | · | · | ·
CC(=O)Nc1cccc(C(=O)NCc2nnc3ccc(-c4ccc(C)cc4)nn23)c1 | ? | -10% | 8 | 7%
CC(C)c1noc([C@@H]2C[C@@H](O)CN2Cc2cc3ccccc3o2)n1 | 40µM* | 2%[87.6 µM] | 6 | 6%[87.6 µM]
O=C(Cc1ccc(F)cc1)NCc1nnc2ccc(-c3ccc(Cl)cc3)nn12 | ? | -7% | 14 | -9%
COC(=O)CNC(=O)C1CCCN(c2nc3ncccc3o2)C1 (configuration not stated) | 28µM* | 4%[87.6 µM] | 9 | -10%[87.6 µM]
O=C1Nc2ccc(-c3ccc4c(c3)OCO4)cc2C(=O)N2CCN(C(=O)c3cccs3)C[C@@H]12 | 28µM* | -17% | -17 | -14%
CCNc1ncc(C(=O)N[C@H](c2cccs2)C2CC(O)C2)cn1 (some centres not stated) | 22µM* | 2% | 13 | ?
COc1ccc2c(c1)CCN=C2C[C@H]1CN(C(=O)c2c(C)noc2C)CC[C@H]1CC(=O)O | 22µM* | 8% | 7 | -5%
CCCc1noc(-c2cccn3c(CNC(=O)c4cccc(F)c4)nnc23)n1 | 25µM* | -3% | -3 | -15%
Cc1ccc2nc(C3CCN(Cc4ccc(-c5cccs5)cc4)CC3)[nH]c(=O)c2c1 | 28µM* | -22% | -1 | ?
CCCn1c(C)cnc1CC1CCCN(S(=O)(=O)c2cccs2)C1 (configuration not stated) | i | -2% | 2 | -1%
Cc1cc(C)n(CCC(=O)NCC2CCN(c3cc(-c4ccccc4)[nH]n3)CC2)n1 | ? | -3% | 13 | ?
O=C(Cc1cccc(Cl)c1)N1CCC(C(=O)N2CCCC2c2nc3ccncc3[nH]2)CC1 (configuration not stated) | · | 2% | 5 | -22%
COCCNC(=O)C1(C)CN(C)Cc2ccc(Nc3ccccc3)nc21 (configuration not stated) | i | -4%[87.6 µM] | 12 | -15%[87.6 µM]
Cc1cccc(C(=O)Nc2c(-c3ccccc3)nc3cc(C)ccn23)c1 | i | ? | 4 | 28%
CCCOc1cccc(-c2nc(C(=O)NCC)cs2)c1 | ? | 8% | 13 | 2%
CC(C)(C)c1ccc(-c2cc(C[C@H]3CNCC[C@H]3CC(=O)N3CCC(n4c(=O)[nH]c5ccccc54)CC3)no2)cc1 | ? | ? | -2 | ?
